An excerpt weighted towards active compounds, which were near 7.1% of everything screened.
ATXN viability: cell viability loss in ATXN counter-screen | S2 cells (HEK-293 line with an ATXN2-luciferase reporter) viability, CellTiter-Fluor protease fluorescence, 24 h | Potency, µM (series often up to 56.7 µM), usual class: cytotoxic | 400,000 compounds, 0.49% hits; note: potency is the fitted concentration of half-maximal effect; nearly all actives have a fitted effect of over 40% in size
IL-1B inflam inh: inhibitors of inflammasome signaling (IL-1 beta secretion) | THP-1 LPS/ATP IL-1B secretion, AlphaLISA, 16 h; hits give low values | activity change, % at 57.5 µM | 360,000 compounds, 4.7% hits | AID 743279; in the data active = activity change below about -50%; inconclusive = mostly about -30% to -49%; note: % is set by controls: 0 for no effect and ±100 for the full control effect
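Secreted IL-1B measured by AlphaLISA bead assay after 16 h compound exposure of THP-1 cells; compounds (final up to 57.5 uM) added 1 h before LPS (250 ng/mL) and ATP (1.25 mM) stimulation; lower signal means less secretion.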
SW480 rereplic: DNA re-replication induction in SW480 cells | SW480 DNA re-replication, Hoechst DNA content imaging, 48 h | Potency, µM (series often up to 46.1 µM), for inactives: at the top dose re-replication activation, actives largely listed as activators | 340,000 compounds, 1.8% hits | AID 624297; note: potency is the fitted concentration of half-maximal effect; % of control where 0% means no effect; nearly all actives have a fitted effect of over 55% in size
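Image-based read-out: total Hoechst fluorescence of nuclei (405 nm excitation, 500-530 nm emission), with hits raising the fraction of high-intensity nuclei. SW480 colon cells incubated 48 hr with compounds at 37 C.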
ATXN2 expr inh: reduces ATXN2 reporter expression in HEK-293 cells; 360,000 compounds, 0.72% hits; HEK-293 ATXN2-luciferase reporter, luminescence, 24 h; Potency, µM (top dose mostly 57 µM), for inactives: at the top dose activity change, negative = inhibition, hits mostly inhibitors; note: potency is the fitted concentration of half-maximal effect; % is set by controls: 0 for no effect and ±100 for the full control effect; nearly all actives have a fitted effect of over 55% in size
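qHTS (up to 57 uM final) was run with 24 h compound exposure of reporter cells at 37 °C. Each well was multiplexed: SteadyGlo luminescence measured ATXN2-luciferase expression after a fluorogenic Gly-Phe-AFC viability readout (25 uM final).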
MCF10A rereplic: induces DNA re-replication in MCF 10a normal breast cells; 350,000 compounds, 2.9% hits; AID 624296; MCF 10A DNA re-replication, Hoechst nuclear intensity, 48 h; Potency, µM (doses to about 46.1 µM), without a hit: at the top dose activity, positive = re-replication, actives largely listed as activators; note: potency is the fitted concentration of half-maximal effect; % of control where 0% means no effect; nearly all actives have a fitted effect of over 50% in size
PINK1 expr mod: PINK1 expression modulation; 410,000 compounds, 0.2% hits; Potency, µM (doses to about 76.6 µM), for the others: top-dose activation (PINK1 increase), usual class: activators; PINK1 immunofluorescence, high-content cytometry, 24 h; AID 624263; active = well fitted activation curve with a large enough effect; inconclusive = small, poorly fitted or top-dose-only effect; cell line not stated here; note: potency is the fitted concentration of half-maximal effect; % of control where 0% means no effect; nearly all actives have a fitted effect of over 65% in size
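Stable cell line, 250 cells/well, 12 h attachment; compounds pinned at 5 concentrations, 24 h; CCCP control. Fixed with nuclear dye, primary antibodies 12 h at 10 degrees C, secondary plus cell stain; laser-scanning cytometer read.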
Active calls of the source: *; i = inactive; u = inconclusive; x = no result given; [ ] = dose if it differs, or a comment. Unless noted, calls come from the whole dose curve; as a rule, active = well fitted curve in the direction sought with a large enough effect; inconclusive = small, poorly fitted or top-dose-only effect, or another doubt; inactive = no such curve, though single readings can be large; an effect the other way counts as inactive or inconclusive.

SMILES | ATXN viability | IL-1B inflam inh | SW480 rereplic | ATXN2 expr inh | MCF10A rereplic | PINK1 expr mod
Cn1nnnc1Sc1ncnc2scc(-c3cccc4c3sc3ccccc34)c12 | u | x | u | 16µM* | u | -1%
COC(=O)[C@H]1C[C@H](OC(=O)NCc2ccco2)[C@@]2(O)CN(S(=O)(=O)c3ccc(C)cc3)CC2[C@H]1C(=O)OC (some centres undefined) | i | -64* | x | 7% | x | 0%
CCOC(=O)/C(=N\Nc1ccc(Cl)cc1)c1csc(Nc2ccccc2)n1 | u | -73* | u | 2% | 4µM* | 3%
CCN1C(=O)[C@@H]2Cc3c([nH]c4ccccc34)C(c3ccc(OC)cc3)N2C1=S (some centres undefined) | x | -10 | u | x | 21µM* | 2%
CC(C)C(=O)OCc1cccc(OC(=O)[C@@H]2N3C(=O)[C@@H](NC(=O)Cc4ccccc4)[C@H]3SC2(C)C)c1 | u | x | x | 5% | x | x
Cc1c(N)c(C(C)(C)C)cc(C(C)(C)C)c1[N+](=O)[O-] | i | 12 | -66% | u | 18µM* | 6%
Cc1nc2cc(NCc3ccccc3O)ccc2n1Cc1ccccc1 | i | -54* | 10% | 3% | 13%[9.22 µM] | 0%
CN(C(=O)CSc1nc2ccccc2c(=O)n1-c1ccc(F)cc1F)C1CCS(=O)(=O)C1 (centres undefined) | u | 9 | 0% | 3% | -1% | -2%
O=C(O)c1ccc(N2C(=O)/C(=C\c3ccccc3)N=C2c2ccccc2)cc1 | i | -73* | u | 6% | u | 0%
Clc1ccccc1-c1nc(Nc2ccccc2)nc2ccc(Br)cc12 | i | x | x | 3% | x | 19%
O=C(NCCCN1CCCC1=O)c1cc(S(=O)(=O)N2CCOCC2)ccc1Cl | i | 10 | 0% | -13% | -3% | -1%
CC(=O)c1ccc(OCC(=O)Nc2nnc(C3CC3)s2)cc1 | i | -8 | x | x | x | 2%
COc1cc2c(NC3CCN(C)CC3)nc(N3CCCN(C)CC3)nc2cc1OCCCCN | x | x | x | x | x | -1%
COc1ccc(OCC(O)CN2CCN(Cc3ccc4c(c3)OCO4)CC2)cc1 (centres undefined) | i | 0 | 0% | -1% | 11% | -1%
CCCCN(C(=O)CCC(=O)Nc1cc(C)on1)C(C(=O)NC1CCCC1)c1ccccc1C (centres undefined) | i | -3 | 0% | 2% | 15% | 2%
O=C(NCCC1=CCCCC1)c1ccc(=O)oc1 | i | -27 | 1% | -4% | -183%[0.0737 µM] | 2%
CC1CCCC(C)N1C(=O)COC(=O)c1cncc(Br)c1 (centres undefined) | i | 14 | -7% | 0% | -5% | 1%
CC1=[N+](C)c2c(ccc3cccnc23)C1(C)C | x | -112* | u | 3µM* | u | 13µM*
COC(=O)Cc1nnc(SCC(=O)Nc2ccccc2)c2ccccc12 | u | -63* | 21% | x | u | 2%
Cc1ccc(-c2c(C(=O)NCCc3ccccc3)oc(=O)c3ccccc23)cc1 | x | x | x | x | x | 3%
Cc1ccccc1Nc1nc(N)nc(CCl)n1 | u | -94* | u | -38% | u | -2%
COC(=O)c1cc(C(=O)N2CCN(c3cccc(Cl)c3)CC2)cc([N+](=O)[O-])c1 | i | 61 | 0.73µM* | -6% | u | 5%
Cc1ccc(C(=O)Nc2ccc3c(c2)CCC3)o1 | i | -7 | 0% | 50% | -4% | 1%[38.3 µM]
CCCCOCCCNC(=O)C[C@@H]1C[C@@]2(C(=O)OC)CCCCC=C2N(Cc2cccc3ccccc23)C1=O | x | -51* | x | u | x | 23%
COc1ccc(Cn2cc3c(-c4ccc(F)cc4)nnc-3c3cc(OC)c(OC)cc32)cc1 | i | 0 | u | 32µM* | u | 9%
SMILES | ATXN viability | IL-1B inflam inh | SW480 rereplic | ATXN2 expr inh | MCF10A rereplic | PINK1 expr mod
Clc1ccc(Cn2c3c(c4ccccc42)CCc2cc4ccccc4nc2-3)cc1 | x | x | x | x | x | 5%
CC(=O)N/C(=C\c1ccccc1)C(=O)OCC(=O)Nc1ccc(C)c(S(=O)(=O)N(C)C)c1 | i | -3 | 5.8µM* | 5% | 7% | 0%
COc1cccc(N=Cc2c(O)n(-c3cccc(C)n3)c(=O)c3ccccc23)c1 | i | -19 | -1% | -15% | 3% | 3%[38.3 µM]
Cc1ccc2cc(CN(CCCO)S(=O)(=O)c3ccccc3F)c(=O)[nH]c2c1C | i | -59* | -6% | -23% | 7% | 1%
CCOc1ccc(N(CC(=O)Nc2ccc(C)c(F)c2)C2=NC3CS(=O)(=O)CC3S2)cc1 (centres undefined) | i | -16 | 29% | 9% | u | -1%
CCOc1cccc(C(=O)NC(=S)Nc2cccc(C)c2)c1 | i | u | 0% | 47% | 9% | 1%
Cc1ccc(NC(=S)N(CCN(C)C)Cc2cc3cc(C)cc(C)c3[nH]c2=O)cc1 | i | -53* | u | -1% | 17% | 7%
Cc1cccc(CNC(=O)Cn2ccc3cc(S(=O)(=O)N4CCC(C)CC4)ccc32)c1 | i | x | x | 5% | x | 7%
CCn1c(=O)c(=O)[nH]c2cc(C(=O)N3CCN(Cc4ccc5c(c4)OCO5)CC3)ccc21 | i | -5 | -33% | -9% | 5.2µM* | 2%
COc1cccc(/C=C/C(=O)c2c(O)cc(C)oc2=O)c1O | u | -81* | 19% | 4% | u | -5%
CNC(=S)/N=C(\Nc1ccc(C)cc1)c1ccccc1 | i | x | -4% | 8% | 4% | -2%
CCOc1ccc(C(=O)Nc2ccc3c(c2)CCCN3S(=O)(=O)c2ccc(C)cc2)cc1 | u | x | x | 1% | x | 0%
CC(C)Cn1c(N)c(C(=O)COC(=O)C2CC(=O)N(Cc3ccccc3Cl)C2)c(=O)n(C)c1=O (centres undefined) | i | -61* | -1% | -11% | 8% | -1%
COC(=O)c1cc(CNC(=O)c2cnsn2)cc(NC(=O)c2ccccc2OC)c1 | i | x | x | x | x | -1%
O=C(C[n+]1ccccc1)Nc1ccccc1C(F)(F)F | i | 13 | -55% | -7% | 3.3µM* | 2%
CCN(CC)c1ccc2cc(S(=O)(=O)c3ccc(Cl)cc3)c(=O)oc2c1 | x | 17 | 18µM* | -5% | u | 0%

Screening results deposited in PubChem by National Center for Advancing Translational Sciences (NCATS).
